According to article PMC7862700, “An all-to-all approach to the identification of sequence-specific readers for epigenetic DNA modifications on cytosine”:

Experiments:
Assay in all cases: DAPPL (digital affinity profiling via proximity ligation, sequencing); 10 mM Tris-HCl pH 7.5, 50 mM NaCl, 1 mM DTT, 4% glycerol, room temperature, 30 min; GST-TFs on glutathione beads, 16-mer random dsDNA library, 0.1% formaldehyde crosslink after washing; high values mean tight binding
Conditions in all cases: protein: recombinant; tags: N-terminal GST; dsDNA, one strand shown
ELK1 = target: T1, ELK1 (Homo sapiens, UniProt P19419 1-428)
T1 sequence: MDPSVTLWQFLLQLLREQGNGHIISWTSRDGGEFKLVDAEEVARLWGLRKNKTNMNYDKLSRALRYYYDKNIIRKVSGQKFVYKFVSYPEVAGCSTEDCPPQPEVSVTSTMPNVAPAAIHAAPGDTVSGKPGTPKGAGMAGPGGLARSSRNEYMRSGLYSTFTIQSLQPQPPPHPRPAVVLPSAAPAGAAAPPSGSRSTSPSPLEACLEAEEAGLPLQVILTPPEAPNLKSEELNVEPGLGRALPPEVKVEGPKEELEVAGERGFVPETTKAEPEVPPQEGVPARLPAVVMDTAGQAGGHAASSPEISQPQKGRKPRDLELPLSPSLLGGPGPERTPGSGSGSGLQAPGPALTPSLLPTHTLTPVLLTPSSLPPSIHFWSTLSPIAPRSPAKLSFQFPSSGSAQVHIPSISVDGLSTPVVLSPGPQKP
In short: (§1)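 GST fusions of human transcription factors were expressed in yeast and captured with glutathione beads. Once given DNA barcodes and pooled alongside a tag-only sample, they were incubated for 30 min at room temperature with 200 nmole of a random double-stranded 16-mer DNA library in Tris/NaCl/DTT/glycerol buffer, then washed, crosslinked (0.1% formaldehyde), proximity-ligated, PCR-amplified and sequenced on an Illumina NextSeq500. The binding signal of each hexamer is its read frequency for a factor divided by its frequency for the tag-only sample.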

GABPA = target: T2, GABPA (Homo sapiens, UniProt Q06546 1-454)
T2 sequence: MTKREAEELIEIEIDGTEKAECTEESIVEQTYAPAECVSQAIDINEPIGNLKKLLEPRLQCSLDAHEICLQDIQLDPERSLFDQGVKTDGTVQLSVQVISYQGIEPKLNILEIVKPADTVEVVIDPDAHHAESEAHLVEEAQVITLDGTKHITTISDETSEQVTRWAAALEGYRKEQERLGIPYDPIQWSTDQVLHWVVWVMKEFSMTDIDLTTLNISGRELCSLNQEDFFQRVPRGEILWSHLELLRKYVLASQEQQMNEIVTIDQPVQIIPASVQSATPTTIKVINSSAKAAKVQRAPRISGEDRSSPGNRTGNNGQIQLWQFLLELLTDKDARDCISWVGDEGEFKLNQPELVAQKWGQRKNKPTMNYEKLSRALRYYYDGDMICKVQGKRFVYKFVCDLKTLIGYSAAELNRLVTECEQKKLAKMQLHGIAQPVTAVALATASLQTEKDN
In short: as §1

ERG = target: T3, ERG (Homo sapiens, UniProt P11308 1-479)
T3 sequence: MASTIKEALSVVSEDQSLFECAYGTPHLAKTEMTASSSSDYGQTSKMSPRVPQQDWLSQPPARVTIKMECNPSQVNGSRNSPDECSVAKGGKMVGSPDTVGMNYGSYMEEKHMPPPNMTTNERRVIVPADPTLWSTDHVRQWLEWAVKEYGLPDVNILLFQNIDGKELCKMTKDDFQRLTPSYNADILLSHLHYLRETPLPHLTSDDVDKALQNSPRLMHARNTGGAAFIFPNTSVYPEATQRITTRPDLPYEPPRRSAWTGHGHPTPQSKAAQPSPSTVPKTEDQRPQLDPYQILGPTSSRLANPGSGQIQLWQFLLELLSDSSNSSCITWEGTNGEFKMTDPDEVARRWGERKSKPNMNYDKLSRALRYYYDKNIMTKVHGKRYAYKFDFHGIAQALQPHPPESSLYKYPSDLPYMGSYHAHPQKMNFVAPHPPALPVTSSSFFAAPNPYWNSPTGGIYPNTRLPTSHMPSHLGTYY
In short: as §1

ELF1 = ELF1 (Homo sapiens, UniProt P32519 1-619)
ELF1, sequence (P32519 whole entry): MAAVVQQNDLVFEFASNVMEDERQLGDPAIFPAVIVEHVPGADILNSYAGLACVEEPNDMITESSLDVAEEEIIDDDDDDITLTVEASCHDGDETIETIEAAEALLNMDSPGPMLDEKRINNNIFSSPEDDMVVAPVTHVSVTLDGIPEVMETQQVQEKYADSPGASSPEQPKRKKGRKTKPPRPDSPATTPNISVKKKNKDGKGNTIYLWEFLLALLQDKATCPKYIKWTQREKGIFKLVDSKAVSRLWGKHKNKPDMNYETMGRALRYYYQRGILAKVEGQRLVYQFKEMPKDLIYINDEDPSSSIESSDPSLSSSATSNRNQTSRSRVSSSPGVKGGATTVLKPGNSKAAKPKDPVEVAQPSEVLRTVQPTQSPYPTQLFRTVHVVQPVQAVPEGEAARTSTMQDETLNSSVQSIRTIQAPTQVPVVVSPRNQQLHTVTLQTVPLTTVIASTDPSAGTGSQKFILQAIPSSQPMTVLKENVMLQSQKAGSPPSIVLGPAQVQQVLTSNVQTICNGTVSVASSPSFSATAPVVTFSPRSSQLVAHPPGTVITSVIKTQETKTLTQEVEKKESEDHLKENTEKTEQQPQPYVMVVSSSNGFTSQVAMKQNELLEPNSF
In short: as §1

EHF = target: T4, EHF (Homo sapiens, UniProt Q9NZC4 1-300)
T4 sequence: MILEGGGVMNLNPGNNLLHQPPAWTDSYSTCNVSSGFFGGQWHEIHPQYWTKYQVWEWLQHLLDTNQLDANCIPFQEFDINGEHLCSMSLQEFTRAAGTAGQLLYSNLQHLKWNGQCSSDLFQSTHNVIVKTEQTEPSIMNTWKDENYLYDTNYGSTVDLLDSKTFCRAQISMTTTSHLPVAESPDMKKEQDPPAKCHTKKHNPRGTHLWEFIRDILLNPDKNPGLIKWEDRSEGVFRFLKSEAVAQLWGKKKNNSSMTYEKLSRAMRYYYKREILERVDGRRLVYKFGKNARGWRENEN
In short: as §1

SPIB = SPIB (Homo sapiens, UniProt Q01892 1-262)
SPIB, sequence (Q01892 whole entry): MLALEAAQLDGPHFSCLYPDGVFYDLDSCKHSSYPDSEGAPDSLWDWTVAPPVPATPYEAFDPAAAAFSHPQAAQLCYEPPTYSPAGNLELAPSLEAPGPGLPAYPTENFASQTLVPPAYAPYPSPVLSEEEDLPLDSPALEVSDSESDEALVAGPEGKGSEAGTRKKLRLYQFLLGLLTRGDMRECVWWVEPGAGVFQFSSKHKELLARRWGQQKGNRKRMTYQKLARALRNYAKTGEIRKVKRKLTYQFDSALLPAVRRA
In short: as §1

ELK3 = target: T5, ELK3 (Homo sapiens, UniProt P41970 1-407)
T5 sequence: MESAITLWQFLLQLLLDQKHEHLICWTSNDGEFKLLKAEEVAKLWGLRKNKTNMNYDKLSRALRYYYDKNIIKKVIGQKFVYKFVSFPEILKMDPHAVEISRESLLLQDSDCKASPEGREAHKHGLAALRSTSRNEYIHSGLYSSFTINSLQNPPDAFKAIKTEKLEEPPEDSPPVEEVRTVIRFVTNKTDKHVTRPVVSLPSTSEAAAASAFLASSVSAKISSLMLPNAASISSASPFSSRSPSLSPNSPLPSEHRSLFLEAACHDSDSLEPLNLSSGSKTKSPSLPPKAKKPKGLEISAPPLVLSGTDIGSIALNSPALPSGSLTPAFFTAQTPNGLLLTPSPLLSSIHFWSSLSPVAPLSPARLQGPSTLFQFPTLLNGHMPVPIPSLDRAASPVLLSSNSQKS
In short: as §1

SPIC = target: T6, SPIC (Homo sapiens, UniProt Q8N5J4 1-248)
T6 sequence: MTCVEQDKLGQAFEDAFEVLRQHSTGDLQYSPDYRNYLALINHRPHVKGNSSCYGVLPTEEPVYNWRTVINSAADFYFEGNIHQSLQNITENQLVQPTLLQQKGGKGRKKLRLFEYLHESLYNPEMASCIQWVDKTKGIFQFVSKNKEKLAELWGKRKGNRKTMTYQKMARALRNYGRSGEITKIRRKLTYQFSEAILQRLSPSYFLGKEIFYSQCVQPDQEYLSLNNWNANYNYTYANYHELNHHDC
In short: as §1

ELF4 = ELF4 (Homo sapiens, UniProt Q99607 1-663)
ELF4, sequence (Q99607 whole entry): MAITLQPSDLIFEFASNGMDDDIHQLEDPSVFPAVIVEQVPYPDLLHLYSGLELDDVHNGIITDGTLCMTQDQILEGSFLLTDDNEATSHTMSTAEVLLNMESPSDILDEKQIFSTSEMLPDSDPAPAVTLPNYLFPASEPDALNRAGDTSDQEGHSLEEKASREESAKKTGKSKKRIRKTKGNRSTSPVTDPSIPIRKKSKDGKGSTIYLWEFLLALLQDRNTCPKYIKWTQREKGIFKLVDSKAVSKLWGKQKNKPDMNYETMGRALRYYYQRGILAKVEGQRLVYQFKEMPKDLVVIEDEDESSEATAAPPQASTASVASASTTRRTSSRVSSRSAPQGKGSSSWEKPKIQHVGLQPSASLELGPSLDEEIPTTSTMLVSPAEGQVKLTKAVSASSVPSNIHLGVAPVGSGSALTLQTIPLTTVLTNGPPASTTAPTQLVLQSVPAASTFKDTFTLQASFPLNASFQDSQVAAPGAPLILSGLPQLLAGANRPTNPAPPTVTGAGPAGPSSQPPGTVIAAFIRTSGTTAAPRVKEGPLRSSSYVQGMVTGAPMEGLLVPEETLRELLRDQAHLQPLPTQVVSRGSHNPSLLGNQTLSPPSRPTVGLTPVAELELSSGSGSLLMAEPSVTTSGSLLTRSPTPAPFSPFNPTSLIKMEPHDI
In short: as §1

ELK4 = target: T7, ELK4 (Homo sapiens, UniProt P28324-2 1-405)
T7 sequence: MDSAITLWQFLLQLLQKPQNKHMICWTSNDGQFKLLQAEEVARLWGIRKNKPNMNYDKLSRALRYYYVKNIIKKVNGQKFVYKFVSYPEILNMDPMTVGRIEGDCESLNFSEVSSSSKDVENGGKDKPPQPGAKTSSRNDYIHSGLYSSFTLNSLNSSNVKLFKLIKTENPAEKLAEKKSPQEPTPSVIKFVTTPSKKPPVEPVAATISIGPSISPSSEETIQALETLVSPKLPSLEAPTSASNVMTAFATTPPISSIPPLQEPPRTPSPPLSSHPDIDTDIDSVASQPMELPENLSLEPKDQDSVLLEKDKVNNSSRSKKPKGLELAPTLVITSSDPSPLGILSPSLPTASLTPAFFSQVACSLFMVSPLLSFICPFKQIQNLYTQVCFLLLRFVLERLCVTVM
In short: as §1

ETV1 = ETV1 (Homo sapiens, UniProt P50549 1-477)
ETV1, sequence (P50549 whole entry): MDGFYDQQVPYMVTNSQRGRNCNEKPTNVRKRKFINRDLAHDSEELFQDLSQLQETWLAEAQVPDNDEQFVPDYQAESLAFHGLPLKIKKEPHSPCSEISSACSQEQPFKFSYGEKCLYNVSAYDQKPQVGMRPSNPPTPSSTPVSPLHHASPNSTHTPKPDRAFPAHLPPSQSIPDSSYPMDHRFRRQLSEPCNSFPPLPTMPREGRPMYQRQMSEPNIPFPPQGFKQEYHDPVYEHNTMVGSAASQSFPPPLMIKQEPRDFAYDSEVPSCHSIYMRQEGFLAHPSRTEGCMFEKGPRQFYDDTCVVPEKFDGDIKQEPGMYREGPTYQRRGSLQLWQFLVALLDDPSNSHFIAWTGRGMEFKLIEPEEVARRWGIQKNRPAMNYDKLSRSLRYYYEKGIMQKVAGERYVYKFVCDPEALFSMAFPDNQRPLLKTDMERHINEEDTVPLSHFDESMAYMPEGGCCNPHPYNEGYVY
In short: as §1

ERF = target: T8, ERF (Homo sapiens, UniProt P50548 1-548)
T8 sequence: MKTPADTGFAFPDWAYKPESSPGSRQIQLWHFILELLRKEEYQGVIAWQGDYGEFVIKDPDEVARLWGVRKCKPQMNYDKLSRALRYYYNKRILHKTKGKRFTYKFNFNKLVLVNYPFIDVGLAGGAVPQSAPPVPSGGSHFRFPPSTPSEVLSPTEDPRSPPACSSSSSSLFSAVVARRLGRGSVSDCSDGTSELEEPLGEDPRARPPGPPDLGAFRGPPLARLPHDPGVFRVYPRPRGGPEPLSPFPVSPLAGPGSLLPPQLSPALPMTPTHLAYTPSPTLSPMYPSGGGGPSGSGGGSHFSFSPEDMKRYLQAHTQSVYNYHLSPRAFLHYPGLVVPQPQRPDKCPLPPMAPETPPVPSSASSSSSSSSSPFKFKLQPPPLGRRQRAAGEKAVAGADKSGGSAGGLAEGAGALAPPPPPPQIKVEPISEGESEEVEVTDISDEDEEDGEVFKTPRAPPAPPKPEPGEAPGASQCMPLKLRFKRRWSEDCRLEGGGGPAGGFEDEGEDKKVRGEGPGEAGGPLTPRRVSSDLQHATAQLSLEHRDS
In short: as §1

ETV3L = target: T9, ETV3L (Homo sapiens, UniProt Q6ZN32 1-361)
T9 sequence: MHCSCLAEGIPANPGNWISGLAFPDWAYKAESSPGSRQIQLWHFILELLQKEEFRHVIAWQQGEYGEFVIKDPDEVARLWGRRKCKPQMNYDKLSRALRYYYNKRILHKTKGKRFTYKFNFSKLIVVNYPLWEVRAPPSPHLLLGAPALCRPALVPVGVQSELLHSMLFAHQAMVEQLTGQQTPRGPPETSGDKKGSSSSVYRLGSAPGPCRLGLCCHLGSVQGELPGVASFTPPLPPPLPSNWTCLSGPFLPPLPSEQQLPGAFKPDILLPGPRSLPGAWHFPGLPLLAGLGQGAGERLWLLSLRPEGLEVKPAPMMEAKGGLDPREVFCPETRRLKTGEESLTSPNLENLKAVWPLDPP
In short: as §1

SPDEF = target: T10, SPDEF (Homo sapiens, UniProt O95238 1-335)
T10 sequence: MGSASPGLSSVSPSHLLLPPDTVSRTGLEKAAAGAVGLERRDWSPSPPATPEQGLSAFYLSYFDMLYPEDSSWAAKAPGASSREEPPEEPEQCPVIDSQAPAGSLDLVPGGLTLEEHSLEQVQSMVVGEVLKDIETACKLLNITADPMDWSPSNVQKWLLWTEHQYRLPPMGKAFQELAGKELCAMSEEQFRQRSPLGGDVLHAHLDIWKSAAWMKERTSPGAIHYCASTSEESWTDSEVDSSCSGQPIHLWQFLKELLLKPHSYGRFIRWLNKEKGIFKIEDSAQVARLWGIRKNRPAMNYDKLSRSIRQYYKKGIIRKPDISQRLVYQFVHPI
In short: as §1

ETV7 = target: T11, ETV7 (Homo sapiens, UniProt Q9Y603 1-341)
T11 sequence: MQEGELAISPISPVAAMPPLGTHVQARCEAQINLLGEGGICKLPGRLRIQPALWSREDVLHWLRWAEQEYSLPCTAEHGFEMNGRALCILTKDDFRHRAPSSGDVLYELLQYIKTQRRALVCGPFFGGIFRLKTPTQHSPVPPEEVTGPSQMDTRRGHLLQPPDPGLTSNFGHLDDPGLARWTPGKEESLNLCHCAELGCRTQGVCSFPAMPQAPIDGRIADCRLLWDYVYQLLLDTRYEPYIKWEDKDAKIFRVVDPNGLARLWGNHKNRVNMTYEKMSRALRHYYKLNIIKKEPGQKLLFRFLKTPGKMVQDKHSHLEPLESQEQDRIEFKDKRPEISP
In short: as §1

ETV3 = target: T12, ETV3 (Homo sapiens, UniProt P41162-2 1-143)
T12 sequence: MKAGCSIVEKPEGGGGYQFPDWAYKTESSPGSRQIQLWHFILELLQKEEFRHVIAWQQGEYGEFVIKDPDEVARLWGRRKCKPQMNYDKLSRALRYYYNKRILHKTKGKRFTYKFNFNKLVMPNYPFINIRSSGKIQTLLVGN
In short: as §1

ETV6 = ETV6 (Homo sapiens, UniProt P41212 1-452)
ETV6, sequence (P41212 whole entry): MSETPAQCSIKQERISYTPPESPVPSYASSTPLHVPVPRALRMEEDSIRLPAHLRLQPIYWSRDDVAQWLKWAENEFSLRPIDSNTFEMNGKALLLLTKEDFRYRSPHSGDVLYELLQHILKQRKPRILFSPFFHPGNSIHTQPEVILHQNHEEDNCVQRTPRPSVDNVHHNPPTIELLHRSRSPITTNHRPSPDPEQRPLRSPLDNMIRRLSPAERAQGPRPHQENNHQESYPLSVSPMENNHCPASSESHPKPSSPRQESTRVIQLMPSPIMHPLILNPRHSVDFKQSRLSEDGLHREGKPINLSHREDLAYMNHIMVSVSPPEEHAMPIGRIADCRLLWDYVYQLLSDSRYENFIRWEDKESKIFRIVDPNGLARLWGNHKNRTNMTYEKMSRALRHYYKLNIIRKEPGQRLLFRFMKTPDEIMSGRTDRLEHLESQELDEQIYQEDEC
In short: as §1

CTTAAG
binding signal (ELK1): 1.11 fold enrichment (6-mer frequency, TF over GST control)
binding signal (GABPA): 1.13 fold enrichment (6-mer frequency, TF over GST control)
binding signal (ERG): 1.09 fold enrichment (6-mer frequency, TF over GST control)
binding signal (ELF1): 1.09 fold enrichment (6-mer frequency, TF over GST control)
binding signal (EHF): 1.1 fold enrichment (6-mer frequency, TF over GST control)
binding signal (SPIB): 1.11 fold enrichment (6-mer frequency, TF over GST control)
binding signal (ELK3): 1.03 fold enrichment (6-mer frequency, TF over GST control)
binding signal (SPIC): 1.1 fold enrichment (6-mer frequency, TF over GST control)
binding signal (ELF4): 1.07 fold enrichment (6-mer frequency, TF over GST control)
binding signal (ELK4): 1.06 fold enrichment (6-mer frequency, TF over GST control)
binding signal (ETV1): 1.1 fold enrichment (6-mer frequency, TF over GST control)
binding signal (ERF): 1.07 fold enrichment (6-mer frequency, TF over GST control)
binding signal (ETV3L): 1.08 fold enrichment (6-mer frequency, TF over GST control)
binding signal (SPDEF): 1.04 fold enrichment (6-mer frequency, TF over GST control)
binding signal (ETV7): 1.04 fold enrichment (6-mer frequency, TF over GST control)
binding signal (ETV3): 1.13 fold enrichment (6-mer frequency, TF over GST control)
binding signal (ETV6): 1.03 fold enrichment (6-mer frequency, TF over GST control)
